Pf growth 48h: P. falciparum growth inhibition at 48 hours (one generation); 310,000 tested, 5.9% active; AID 504832; Potency, µM (titrated, usually from 28.7 µM), for inactives: at the top dose activity change, negative = inhibition, most hits filed as inhibitors; P. falciparum luciferase growth in erythrocytes, 48 h; further: potency means the concentration at half of the fitted maximal effect
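Erythrocytes infected with P. falciparum carrying an integrated firefly luciferase reporter (2% hematocrit, 0.1% parasitemia final) were exposed to compounds in RPMI 1640 with 0.5% Albumax at 37 C, 5% CO2. Growth inhibition was scored as reduced luminescence.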
HCV inhibitor: blocks hepatitis C virus; Huh7.5.1 HCVcc-Cre infection, luciferase reporter, 44 h; Potency, µM (series often up to 41.8 µM), without a hit: at the highest dose activity change, negative = inhibition, usual class: inhibitors; 340,000 tested, 3.4% active; AID 651820; further: potency means the concentration at half of the fitted maximal effect
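Cells seeded at 1,000/well and cultured 4 h, then compounds added followed by HCVcc-Cre virus (~0.5 moi). After 44 h further culture, luciferase substrate was added, plates held 15 min at room temperature, and luminescence read for 15 sec.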
Pf growth 96h: P. falciparum growth inhibition at 96 hours. P. falciparum luciferase reporter growth, 96 h. Potency, µM (top dose mostly 28.7 µM), inactives show top-dose activity change, negative = inhibition, hits mostly inhibitors. 320,000 tested, 6.9% active. AID 504834; further: potency means the concentration at half of the fitted maximal effect
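Cell-based qHTS: luciferase-tagged P. falciparum in erythrocytes (2% hematocrit, 0.05% parasitemia final) incubated with compounds for 96 hours, 37 C, 5% CO2; luciferase detection reagent then added and luminescence measured.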
HCMV antiviral: blocks human cytomegalovirus replication | HFF cells, HCMV-luciferase reporter, 72 h; active compounds read low | activity change, negative = inhibition, % at 57.5 µM | 410,000 tested, 4.5% active; in the data active means activity change below about -60%; inconclusive means no clear call, values can overlap the other calls; inactive means above about -39%
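Two-dose cell screen: HFF monolayers treated with compounds and infected with luciferase-expressing HCMV at 1 PFU/cell, 72 h at 37C, then lysed for luciferase measurement.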
* marks the source's active call; other numbers are inactive results; ? = inconclusive; . = not tested or not shown. An excerpt weighted towards active compounds, which were near 13% of everything screened. Unless noted, the call rests on the fitted dose curve; in most records, active means well fitted inhibition curve with a large enough effect; inconclusive means small, poorly fitted or top-dose-only effect, or another doubt; inactive means no such curve, though single readings can be large or run the other way. On the % scale 0 is the no-effect control and ±100 the full control effect.

SMILES	Pf growth 48h	HCV inhibitor	Pf growth 96h	HCMV antiviral
COc1ccc2c(c1)C1=NN(/C(C)=C/C(C)=O)C(c3ccc(F)cc3)C1CC2 (configuration not stated)	0%	12%	34%	-19
CCOc1ccc(NC(=O)CN(C)C(=O)c2cccnc2SC)cc1OCC	24%	8%	32%	53
CC(C)CC(=O)NC1CC(=O)N(c2ccc3c(c2)OCCO3)C1 (configuration not stated)	.	.	.	4
CCCCNC(=O)CSc1nnc(-c2ccc(S(=O)(=O)N3CCCC3)cc2)n1C	?	21%	17%	-23
Cc1cccc(Cn2cc(C=O)c3ccccc32)c1	-6%	4%	?	-16
COc1ccc(Sc2cccc3c2S(=O)(=O)N([C@H](C)c2ccccc2)C[C@@H](COCc2ccccc2)O3)cc1OC	.	.	.	-27
COc1cc(/C=C2\SC(c3ccc(C)cc3)=NC2=O)cc(OC)c1O	?	-2%	?	-75*
COc1ccc(CNC(=O)c2cc3c(=O)n(Cc4cccnc4)ccc3nc2C)cc1	.	.	.	-4
CC(=O)Nc1ccc(S(=O)(=O)N2CCN(CC(O)COc3ccc4ccccc4c3)CC2)cc1 (configuration not stated)	?	-5%	.	-87*
C(=N\Nc1ccc2nncn2n1)/c1ccccn1	-75%	-69%	9.3µM*	-87*
CC(=O)N(C1=NCCCS1)c1ccc(Cl)cc1	19%	22%	9%	17
O=C(Cc1ccc(Cl)cc1)Nc1nnc2n1CCS2	.	.	.	3
CC1=C(C(=O)Nc2ccc(C)cc2Cl)C2(CCCCC2)OC1=O	.	.	.	2
CCN(CCCNC(=O)c1cc2cc3ccc(OC)cc3nc2s1)c1ccccc1	?	.	?	-77*
COCCOC(=O)c1[nH]c2c(c1C)C(=O)CC(c1ccco1)C2 (configuration not stated)	?	?	38%	-67*
COCCCNC(=O)C1CCN(c2nc3ccc(C)cc3[nH]2)CC1	.	.	.	0
O=Nc1ccc(O)c2ncccc12	1.5µM*	?	3.3µM*	-98*
C=CCn1c(SCC(=O)Nc2sccc2C(N)=O)nc2ccccc2c1=O	?	11µM*	.	-38
Cc1ccc(NC(=O)Cn2cnc3onc(-c4ccc(F)cc4)c3c2=O)c(Cl)c1	.	.	.	7
CCS(=O)(=O)Nc1ccc(C2=NN(C(=O)c3ccco3)C(c3ccc(Cl)o3)C2)cc1 (configuration not stated)	.	22µM*	.	2
Cc1ccc(SCC(=O)Nc2ccc(-c3nnc(-c4ccco4)o3)cc2)cc1	?	11µM*	11%	32
CCc1nn(CC(=O)NCc2cccc(OC)c2OC)c(=O)c2cc3occc3n12	.	.	.	-25
Cn1c(NC(=O)c2ccccc2C(F)(F)F)cc(=O)n(C)c1=O	6%	10%	2%	-66*
COCCN1CCC(CNCc2cn(-c3cc(C)ccc3C)nc2-c2ccccc2)C1 (configuration not stated)	4.7µM*	7.9µM*	?	-60*
Cc1cc(C)nc(Sc2ncnc(N)c2[N+](=O)[O-])n1	?	22µM*	-2%	?
SMILES	Pf growth 48h	HCV inhibitor	Pf growth 96h	HCMV antiviral
COc1ccc(-c2cc3ccc(O)c(CN4CCCCC4C)c3oc2=O)cc1OC (configuration not stated)	.	.	.	11
CCOC(=O)c1c(C)n2c3c(cc(C)cc13)CCC2	-3%	10µM*	44%	?
Cc1cccc(NC(=O)CNC(=O)[C@@H](Cc2ccccc2)NC(=O)[C@H]2O[C@@H](n3ccc(N)nc3=O)[C@H](O)[C@@H]2O)c1C	.	.	.	32
O=C(COc1ccc(Cl)cc1)NCC(c1cccs1)S(=O)(=O)c1ccc(F)cc1 (configuration not stated)	.	.	.	-12
CCc1nc2ccc(C(=O)Nc3ccc(Cl)c(Cl)c3)cn2c1N(C)Cc1ccc(OC)cc1	.	.	.	56
CCOC(=O)C1CCCN(C(=O)c2cc3c(=O)n(C)c4ccccc4c3s2)C1 (configuration not stated)	.	.	.	-2
O=C1CC(c2cccc(O)c2)c2c(nc(SCc3ccccc3F)[nH]c2=O)N1 (configuration not stated)	.	.	.	19
CC(C)(C)c1ccc(Cn2c(=O)cnc3ccccc32)cc1	?	?	?	-81*
COCCn1c(=S)[nH]c2cc(C(=O)N3CCN(Cc4ccc5c(c4)OCO5)CC3)ccc2c1=O	?	14µM*	39%	-99*
O=C(NCCc1cn2ccccc2n1)c1cc(COc2ccc3ncccc3c2)on1	?	2.5µM*	280%	-76*
CC(C)N(C(=O)CSc1nc2ccccc2n1Cc1ccc(F)cc1)C(C)C	4.7µM*	?	27%	3
COc1ccc(N2C(=O)NC(NS(=O)(=O)c3ccc(NC(C)=O)cc3)(C(F)(F)F)C2=O)cc1 (configuration not stated)	0%	15%	9.3µM*	-7
COCCn1c(=S)[nH]c2cc(C(=O)N3CCN(c4cccc(Cl)c4)CC3)ccc2c1=O	-1%	?	12µM*	14
Cn1c(-c2cccnc2)cc2cnc(Nc3ccc(OC(F)(F)F)cc3)cc21	.	.	.	-60*
Cc1cc(=O)[nH]c(N/N=C/c2ccccn2)n1	2.9µM*	1µM*	?	-100*
C[C@@H]1C[C@@H]2OC(=O)[C@]3(C)[C@H]2[C@@H](OC3(C)O)[C@]2(C)C(=O)C=C[C@H]12 (some centres not stated)	13µM*	-4%	?	23
Cc1ccc(S(=O)(=O)N2CCCc3cc(NS(=O)(=O)c4ccccc4)ccc32)cc1	.	.	.	-9
Cc1ccc(-c2nc(-c3cc4cccc(OCc5ccccc5F)c4oc3=O)no2)cc1	.	.	.	-22
COc1cc2nc(SCC(=O)Nc3ccccc3C)n3nc(CCn4c(C)nc5ccccc54)nc3c2cc1OC	.	.	.	2
O=C(Nc1ccc(N2CCC(c3ccccc3)C2)c(C(=O)O)c1)c1ccc(Cl)cc1 (configuration not stated)	.	.	.	-3
CCOC(=O)C1CCCN(Cc2ccc(OCc3ccccc3)c(OC)c2)C1 (configuration not stated)	-48%	-29%	13µM*	-2
O=C1[C@H](O)[C@@H](O)C(=O)N1Cc1ccccc1	7%	-7%	-5%	-4
COc1ccc(-c2nc(CS(=O)CC(=O)NC3CCCC(C)C3C)c(C)o2)cc1OC (configuration not stated)	-14%	-15%	12µM*	?
Cc1cc(OC(C)C(N)=O)nc(-c2ccccc2)n1 (configuration not stated)	15µM*	-2%	10%	5
COc1ccc(Cl)cc1NC(=S)NN1CCOCC1	27%	10%	13%	?
Cc1ccc(C)c(-c2csc(Nc3ncccn3)n2)c1	-1%	3%	-1%	-34
